Laboratory results taken from PubChem BioAssay (NCATS).
Results filed as inconclusive are left out. Entries that show only a call come without a potency. Unmarked numbers belong to inactive results. Calls of active or inactive are those of the source. The call rests on the fitted dose curve; in most records, active means well fitted curve in the direction sought with a large enough effect; inconclusive means small, poorly fitted or top-dose-only effect, or another doubt; inactive means no such curve, though single readings can be large; an effect the other way counts as inactive or inconclusive.

How the values were obtained:
[1] = target: Rap guanine nucleotide exchange factor 3 (Homo sapiens) (UniProt O95398); test: Confirmatory qHTS for antagonist of cAMP-regulated guanine nucleotide exchange factor 3 (EPAC1) (AID 1645880); further: nearly all actives have a fitted effect of over 55% in size; further: potency means the concentration at half of the fitted maximal effect
In short: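 Released BODIPY-GDP fluoresces less than Rap1-bound BODIPY-GDP; the signal is followed at 480/540 nm at 5-min intervals over 30 min, after 5 min at room temperature. Reactions contain 100 nM EPAC1, 250 nM RAP1B-BODIPY-GDP and 50 uM GDP; results are normalized to ATA and DMSO.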

[2] = target: Rap guanine nucleotide exchange factor 3 (Homo sapiens) (UniProt O95398); test: Confirmatory qHTS for agonist of cAMP-regulated guanine nucleotide exchange factor 3 (EPAC1) (AID 1645881); further: nearly all actives have a fitted effect of over 75% in size; further: potency means the concentration at half of the fitted maximal effect;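 on activation: EPAC1 catalysed release of BODIPY-GDP from Rap1B seen as fluorescence loss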
[3] = target: Rap guanine nucleotide exchange factor 4 (Homo sapiens) (UniProt Q8WZA2); test: Confirmatory qHTS for agonist of cAMP-regulated guanine nucleotide exchange factor 4 (EPAC2) (AID 1645884);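 further: nucleotide exchange releases bodipy-GDP from Rap1 and this lowers its fluorescence; nearly all actives have a fitted effect of over 65% in size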; further: potency means the concentration at half of the fitted maximal effect
[4] = target: Rap guanine nucleotide exchange factor 4 (Homo sapiens) (UniProt Q8WZA2); test: Confirmatory qHTS for antagonist of cAMP-regulated guanine nucleotide exchange factor 4 (EPAC2) (AID 1645885); further: nearly all actives have a fitted effect of over 25% in size; further: potency means the concentration at half of the fitted maximal effect
[5] = target: Rap guanine nucleotide exchange factor 3 (Homo sapiens) (UniProt O95398); test: Counterscreen qHTS for antagonist of cAMP-regulated guanine nucleotide exchange factor 3 (EPAC1) (AID 1645888)
In short: (§1)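 Rap1B–BODIPY-GDP (250 nM) with 50 uM GDP; compounds pin-transferred to 9.74 nM–152 uM final (activator) or from 7.32 nM upwards (inhibitor). Fluorescence Ex/Em 480/540 nm read at 5 and 30 min, then after adding cAMP or buffer, at room temperature.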

[6] = target: Rap guanine nucleotide exchange factor 3 (Homo sapiens) (UniProt O95398); test: Counterscreen qHTS for agonist of cAMP-regulated guanine nucleotide exchange factor 3 (EPAC1) (AID 1645889); further: nearly all actives have a fitted effect of over 40% in size; further: potency means the concentration at half of the fitted maximal effect
In short: as §1

Sequence of Rap guanine nucleotide exchange factor 3 (Homo sapiens) (O95398 whole entry, looked up): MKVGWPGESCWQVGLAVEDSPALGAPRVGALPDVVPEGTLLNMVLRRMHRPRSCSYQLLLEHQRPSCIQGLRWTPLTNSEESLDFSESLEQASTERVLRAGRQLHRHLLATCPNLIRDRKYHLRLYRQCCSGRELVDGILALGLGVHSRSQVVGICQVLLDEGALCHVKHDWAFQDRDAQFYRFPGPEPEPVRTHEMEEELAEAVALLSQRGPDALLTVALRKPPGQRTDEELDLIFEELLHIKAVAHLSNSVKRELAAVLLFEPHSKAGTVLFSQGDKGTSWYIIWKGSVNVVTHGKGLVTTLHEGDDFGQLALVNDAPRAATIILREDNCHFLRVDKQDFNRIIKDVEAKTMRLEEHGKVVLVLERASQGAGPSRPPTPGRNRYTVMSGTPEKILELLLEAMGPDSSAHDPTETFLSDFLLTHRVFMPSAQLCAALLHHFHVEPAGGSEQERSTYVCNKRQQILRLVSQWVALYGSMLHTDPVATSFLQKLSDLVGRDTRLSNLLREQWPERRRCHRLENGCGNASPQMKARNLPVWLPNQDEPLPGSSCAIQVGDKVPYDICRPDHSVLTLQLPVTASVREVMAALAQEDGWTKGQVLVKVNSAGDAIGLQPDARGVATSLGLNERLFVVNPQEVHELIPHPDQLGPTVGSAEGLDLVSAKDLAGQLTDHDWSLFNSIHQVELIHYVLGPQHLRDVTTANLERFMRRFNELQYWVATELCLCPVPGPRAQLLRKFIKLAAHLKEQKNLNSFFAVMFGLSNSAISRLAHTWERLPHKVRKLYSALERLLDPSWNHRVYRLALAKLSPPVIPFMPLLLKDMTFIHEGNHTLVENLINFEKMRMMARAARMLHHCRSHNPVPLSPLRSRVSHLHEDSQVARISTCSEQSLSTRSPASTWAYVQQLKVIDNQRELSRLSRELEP
Sequence of Rap guanine nucleotide exchange factor 4 (Homo sapiens) (Q8WZA2 whole entry, looked up): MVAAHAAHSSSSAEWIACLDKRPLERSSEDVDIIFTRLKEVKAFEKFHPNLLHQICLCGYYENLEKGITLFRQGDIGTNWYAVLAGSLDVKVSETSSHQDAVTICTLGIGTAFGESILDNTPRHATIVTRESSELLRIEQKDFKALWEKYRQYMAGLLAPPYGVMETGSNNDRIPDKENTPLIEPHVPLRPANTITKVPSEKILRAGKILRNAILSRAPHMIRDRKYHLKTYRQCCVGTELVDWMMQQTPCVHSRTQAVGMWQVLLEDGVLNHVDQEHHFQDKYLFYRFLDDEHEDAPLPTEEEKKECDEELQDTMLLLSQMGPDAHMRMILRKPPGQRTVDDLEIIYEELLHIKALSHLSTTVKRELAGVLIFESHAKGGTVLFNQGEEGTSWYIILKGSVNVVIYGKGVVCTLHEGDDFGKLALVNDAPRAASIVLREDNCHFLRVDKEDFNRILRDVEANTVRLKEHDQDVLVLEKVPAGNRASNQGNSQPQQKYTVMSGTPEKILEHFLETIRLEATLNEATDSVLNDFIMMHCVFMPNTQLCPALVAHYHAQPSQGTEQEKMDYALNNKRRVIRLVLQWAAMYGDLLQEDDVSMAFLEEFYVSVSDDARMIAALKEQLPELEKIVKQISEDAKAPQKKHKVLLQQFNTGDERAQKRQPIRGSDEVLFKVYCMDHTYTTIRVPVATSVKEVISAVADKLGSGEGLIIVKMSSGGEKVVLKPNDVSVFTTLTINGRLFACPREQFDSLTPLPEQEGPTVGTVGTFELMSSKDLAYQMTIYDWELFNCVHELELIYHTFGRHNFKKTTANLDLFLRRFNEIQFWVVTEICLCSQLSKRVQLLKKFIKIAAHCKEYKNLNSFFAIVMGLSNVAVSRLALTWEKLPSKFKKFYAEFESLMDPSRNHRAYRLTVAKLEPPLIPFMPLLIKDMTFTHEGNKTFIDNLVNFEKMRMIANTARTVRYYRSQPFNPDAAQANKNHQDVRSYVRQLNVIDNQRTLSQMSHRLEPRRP

SMILES | Potency [1] | Potency [2] | activation [3] | Potency [4] | activity change, negative = inhibition [5] | activation [6] | Potency [3] | Potency [5] | Potency [6] | outcome [4]
C[n+]1cc(C(=O)N2CCCCC2)ccc1/C=C/c1c[nH]c2ccccc12 | inactive | 89.1 µM (active) | 10.6% [at 17.1 µM, percent relative to cAMP agonist control] | inactive | -7.76% [at 30.8 µM] | 14.5% [at 30.8 µM] |  |  |  | 
COc1ccc(N2CCN(C(=O)COC(=O)COc3cc(C)cc(C)c3)CC2)cc1 | inactive | inactive | 0.676% [at 17.1 µM, percent relative to cAMP agonist control] | inactive | -19.2% [at 30.8 µM] | -0.0753% [at 30.8 µM] |  |  |  | 
Cc1ccc(Cl)cc1NC(=O)C(C)n1nc(-c2ccccc2)ccc1=O (configuration not stated) | inactive | inactive |  | inactive |  |  | inactive | inactive | inactive | 
COC(=O)c1ccc(OC(=O)c2ccc(OC)cc2)c(OC)c1 | inactive | inactive | 7.15% [at 17.1 µM, percent relative to cAMP agonist control] | inactive | -8.27% [at 30.8 µM] | 6.57% [at 30.8 µM] |  |  |  | 
O=C(c1ccc(CSCc2ccccc2F)o1)N1CCN(c2ccc(N3CCOCC3)nn2)CC1 | inactive | inactive | 3.73% [at 17.1 µM, percent relative to cAMP agonist control] | inactive | -4.38% [at 30.8 µM] | 14.5% [at 30.8 µM] |  |  |  | 
O=C(COC(=O)c1ccc2c(c1)OCO2)NC1CCS(=O)(=O)C1 (configuration not stated) | inactive | inactive |  | inactive |  |  | inactive | inactive | inactive | 
Cc1cc(C)c(C)c(S(=O)(=O)Nc2cccc(S(=O)(=O)Nc3ccccc3C(=O)O)c2)c1C | 39.8 µM (active) | inactive | 4.6% [at 17.1 µM, percent relative to cAMP agonist control] | inactive | -6.25% [at 30.8 µM] | 0.792% [at 30.8 µM] |  |  |  | 
COc1ccccc1NC(=O)C(C)OC(=O)COc1cccc2c1OC(C)(C)C2 (configuration not stated) | inactive | inactive | 2.07% [at 17.1 µM, percent relative to cAMP agonist control] | inactive | -14.5% [at 30.8 µM] | 7.64% [at 30.8 µM] |  |  |  | 
CCC(C)NC(=O)CS(=O)Cc1nc(-c2ccccc2C)oc1C (configuration not stated) | inactive | inactive |  | inactive |  |  | inactive | inactive | inactive | 
COCOCCn1cc(CN2CCS(=O)(=O)N(Cc3ccc(-c4ccc(Cl)cc4)cc3)C(CC(C)C)C2=O)nn1 (configuration not stated) | inactive | inactive |  | inactive |  |  | inactive | inactive | inactive | 
Cc1ccc(C(=O)ONc2ccc(N=NC(=O)c3ccccc3O)cc2)cc1 | 7.57 µM (active) | inactive |  | inactive |  |  | inactive | inactive | inactive | 
CCc1ccc(/C=C2\SC(=S)N(CCC(=O)Nc3cc(C)on3)C2=O)cc1 | inactive | inactive |  | inactive |  |  | inactive | inactive | inactive | 
COc1cccc(C2c3[nH]c4ccccc4c3CCN2Cc2ncc[nH]2)c1 (configuration not stated) | inactive | inactive | 1.64% [at 17.1 µM, percent relative to cAMP agonist control] | inactive | -8.75% [at 30.8 µM] | 15.1% [at 30.8 µM] |  |  |  | 
O=C(N/N=C/C=C\c1ccco1)c1ccccn1 | 6.01 µM (active) | inactive |  | inactive |  |  | inactive | inactive | inactive | 
C=CCN(CC=C)Cc1cc(=O)oc2cc(OC)ccc12 | inactive | inactive | 5.94% [at 17.1 µM, percent relative to cAMP agonist control] | inactive | -16% [at 30.8 µM] | -2.24% [at 30.8 µM] |  |  |  | 
C[C@@H](NC(=O)C1(c2ccccc2)CCN(C(=O)OC(C)(C)C)CC1)C(=O)N[C@@H](C(=O)O)c1ccccc1 | 42.6 µM (active) | inactive |  | 42.6 µM (active) |  |  | inactive | inactive | inactive | 
O=C(OC1CCOC1=O)c1ccc(-c2nc3ccccc3s2)s1 (configuration not stated) | inactive | inactive |  |  |  |  | inactive | inactive | inactive | inactive [at 12.7 µM]
COC(=O)c1ccc(N2C(=O)CC(N3CCOCC3)C2=O)cc1 (configuration not stated) | inactive | inactive | 8.32% [at 17.1 µM, percent relative to cAMP agonist control] | inactive | 6.34% [at 30.8 µM] | 10.6% [at 30.8 µM] |  |  |  | 
CN(Cc1ccccc1N1CCCC1)C(=O)c1cc2ccccc2o1 | inactive | inactive | 4.19% [at 17.1 µM, percent relative to cAMP agonist control] | inactive | -10.5% [at 30.8 µM] | 17.8% [at 30.8 µM] |  |  |  | 
Cc1ccccc1-c1cc(C(=O)NCc2ccc3c(c2)OCO3)n(CC2CC(c3cccnc3)=NO2)n1 (configuration not stated) | inactive | inactive |  | inactive |  |  | inactive | inactive | inactive | 
O=[N+]([O-])c1cc(-c2ccccc2)cc([N+](=O)[O-])c1O | 75.7 µM (active) | inactive |  | 42.6 µM (active) |  |  | inactive | inactive | inactive | 

SMILES | Potency [1] | Potency [2] | activation [3] | Potency [4] | activity change, negative = inhibition [5] | activation [6] | Potency [3] | Potency [5] | Potency [6] | outcome [4]
Cc1ccc(OCC(=O)Nc2ccccc2N2CCCC2)c(C)c1 | inactive | inactive |  | inactive |  |  | inactive | inactive | inactive | 
Cc1ccc(N(Cc2cccs2)C(=O)c2ccccc2[N+](=O)[O-])cc1 | inactive | inactive |  | inactive |  |  | inactive | inactive | inactive | 
COc1cc(/C=N/NC(=O)c2ccc3c(c2)OCCO3)cc(Br)c1O | 42.6 µM (active) | inactive |  | inactive |  |  | inactive | inactive | inactive | 
Cc1[nH]c2ccccc2c1C(C[N+](=O)[O-])c1cccs1 (configuration not stated) | inactive | inactive | 5.2% [at 17.1 µM, percent relative to cAMP agonist control] | inactive | -10.6% [at 30.8 µM] | 46.2% [at 30.8 µM] |  |  |  | 
O=S(=O)(NCc1cn2ccsc2n1)c1cccs1 | inactive | inactive | 0% [at 17.1 µM, percent relative to cAMP agonist control] | inactive | -13.2% [at 30.8 µM] | 3.73% [at 30.8 µM] |  |  |  | 
CCC(C)NC(=O)Cn1c(=O)n(CCCCCC(=O)Nc2ccccc2)c(=O)c2sccc21 (configuration not stated) | inactive | inactive |  | inactive |  |  | inactive | inactive | inactive | 
O=C(OCc1c(-c2ccccc2)ncc2ccccc12)c1ccco1 | inactive | inactive |  | inactive |  |  | inactive | inactive | inactive | 
CC1(C(=O)NS(=O)(=O)c2cccc(F)c2)CCN1C(=O)C1(c2ccc(Cl)cc2)CCC1 (configuration not stated) | 19 µM (active) | inactive |  | inactive |  |  | inactive | inactive | inactive | 
COc1ccc(CCNC(=O)c2c(C)nn(-c3ccc(F)cc3)c2-n2cccc2)cc1OC | inactive | inactive |  | inactive |  |  | inactive | inactive | inactive | 
Cc1cn(S(=O)(=O)c2ccccc2[N+](=O)[O-])cn1 | inactive | inactive | 0.773% [at 17.1 µM, percent relative to cAMP agonist control] | inactive | -3.67% [at 30.8 µM] | -4.19% [at 30.8 µM] |  |  |  | 
CN(C)C(=S)Oc1ccccc1-c1ccccc1OC(=S)N(C)C | inactive | inactive |  | inactive |  |  | inactive | inactive | inactive | 
CN1/C(=C\C=C2/SC(=S)NC2=O)C(C)(C)c2ccccc21 | inactive | 79.4 µM (active) |  | 7.57 µM (active) |  |  | 79.4 µM (active) | inactive | 70.8 µM (active) | 
Cc1ccc(-n2nc3ccc(NC(=O)/C=C/c4ccco4)cc3n2)cc1 | 39.8 µM (active) | inactive | 5.31% [at 17.1 µM, percent relative to cAMP agonist control] | inactive | 8.52% [at 30.8 µM] | 13.9% [at 30.8 µM] |  |  |  | 
CN(C)c1ccc(/C=C/c2nc3ccccc3c(=O)n2-c2ccc(C(=O)O)cc2)cc1 | 75.7 µM (active) | inactive |  | 67.5 µM (active) |  |  | inactive | inactive | 39.8 µM (active) | 
Cc1ccc2[nH]cc(C(c3ccccc3)c3cccs3)c2c1 (configuration not stated) | inactive | inactive |  |  |  |  | inactive | inactive | inactive | inactive [at 12.7 µM]
O=[N+]([O-])c1cc([N+](=O)[O-])c2nonc2c1Nc1ccc(O)cc1 | 75.7 µM (active) | inactive |  | 42.6 µM (active) |  |  | inactive | inactive | inactive | 
O=C(CCC1CCCC1)Nc1ccc([N+](=O)[O-])cn1 | inactive | inactive |  | inactive |  |  | inactive | inactive | inactive | 
CC(OC(=O)c1nn(C)c(=O)c2ccccc12)C(=O)NC1CCCCC1C (configuration not stated) | inactive | inactive |  | inactive |  |  | inactive | inactive | inactive | 
COC(=O)C1(Cc2ccccc2)NC(c2ccc(F)cc2)C2C(=O)N(C)C(=O)C21 (configuration not stated) | inactive | inactive | 1.04% [at 17.1 µM, percent relative to cAMP agonist control] | inactive | 4.27% [at 30.8 µM] | 3.32% [at 30.8 µM] |  |  |  | 
CCN(CC)c1nc(C)nc2c1sc(=S)n2C | inactive | inactive |  | inactive |  |  | inactive | inactive | inactive | 
Cc1cccc(NC(=S)NC(=O)/C=C/c2ccco2)c1 | 75.7 µM (active) | inactive |  | inactive |  |  | inactive | inactive | inactive | 
